From PubChem BioAssay (Tox21)
“And” between values parts separate entries of the source, which are not always exact repeats. Equal entries are not always repeated. Records with an inconclusive call do not appear. The source made the active and inactive calls. Unless noted, calls come from the whole dose curve; as a rule, active = well fitted curve in the direction sought with a large enough effect in the repeat runs; inconclusive = weak or mixed curves; inactive = no such curve, though single readings can be large; an effect the other way counts as inactive or inconclusive.

Tests used:
[1] = qHTS assay for small molecule agonists of the p53 signaling pathway (AID 651631; calls by dose curve; note: nearly all actives have a fitted effect of over 15% in size; note: potency is the fitted concentration of half-maximal effect)
Procedure, shortened: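 p53RE-bla HCT-116 cells; compounds 16 h, 37 °C; LiveBLAzer B/G FRET substrate 2 h RT; fluorescence intensity read-out, qHTS format.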

[2] = qHTS assay for small molecules that induce genotoxicity in human embryonic kidney cells expressing luciferase-tagged ATAD5 (AID 651632); note: nearly all actives have a fitted effect of over 15% in size; note: potency is the fitted concentration of half-maximal effect
Procedure, shortened: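 Reporter cells (HEK293T) express luciferase-tagged ATAD5, a protein that accumulates after DNA damage. Treat 16 hr at 37C/5% CO2, add Amplite, wait 30 min at RT, and read luminescence.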

[3] = qHTS assay for small molecule agonists of the p53 signaling pathway - cell viability (AID 651633; calls by dose curve; note: nearly all actives have a fitted effect of over 30% in size; note: potency is the fitted concentration of half-maximal effect)
Procedure, shortened: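 Viability counter-read: CellTiter-Glo luminescence (30 min, room temperature) in the same p53RE-bla plates. These plates had been exposed to compounds for 16 h at 37 C.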

[4] = qHTS assay for small molecules that induce genotoxicity in human embryonic kidney cells expressing luciferase-tagged ATAD5 - cell viability (AID 651634; calls by dose curve; note: nearly all actives have a fitted effect of over 25% in size; note: potency is the fitted concentration of half-maximal effect)
Procedure, shortened: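 Seeding of 2,000 HEK293T ATAD5-luciferase cells per well preceded pin-tool compound transfer. Plates sat 15.5 hr at 37C under 5% CO2, then fluorescence was read after 30 min with CellTiter-Fluor.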

[5] = qHTS assay for small molecule disruptors of the mitochondrial membrane potential - cell viability (AID 720634; calls by dose curve;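 note: human HepG2 liver cancer cells; series mostly up to about 83 µM; nearly all actives have a fitted effect of over 20% in size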)
Procedure, shortened: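 Measuring cytotoxicity alongside mitochondrial potential, the screen quantified ATP by luminescence in HepG2 cells after 1 hr compound incubation and a 30 min room-temperature CellTiter-Glo step.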

[6] = qHTS assay for small molecule disruptors of the mitochondrial membrane potential (AID 720635); note: potency is the fitted concentration of half-maximal effect
Procedure, shortened: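 Mitochondrial membrane potential tracked with Mito-MPS dye, red aggregates (ex 540/em 590 nm) against green monomers (ex 490/em 535 nm). Compound treatment 1 hr at 37C, dye 30 min in HepG2.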

[7] = qHTS assay to test for compound auto fluorescence at 590 nm (red) in HepG2 cells (AID 720674)
Procedure, shortened: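 1 hr compound incubation on HepG2 cells, 37 C, 5% CO2; plate read ex 540 nm / em 590 nm; intensities reported as Rose Bengal sodium equivalents.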

[8] = qHTS assay to test for compound auto fluorescence at 535 nm (green) in HepG2 cells (AID 720675)
[9] = qHTS assay to test for compound auto fluorescence at 460 nm (blue) in HEK293 cells (AID 720678)
Procedure, shortened: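 HEK293 cells (2,000/well, medium with 10% dialyzed FBS) attached 4-5 hr, then exposed to compound overnight at 37C, 5% CO2. Blue fluorescence read at 405/460 nm, with triamterene as reference fluorophore.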

[10] = qHTS assay to test for compound auto fluorescence at 590 nm (red) in HEK293 cells (AID 720679)
Procedure, shortened: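 HEK293 cells (2,000/well, 10% dialyzed FBS) attached 4-5 hr, then dosed with compound or DMSO and incubated overnight at 37C, 5% CO2. Red fluorescence read at 540/590 nm, Rose Bengal sodium as reference fluorophore.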

Measured: Potency

O=P(O)(O)OC(Cn1cncn1)(Cn1cncn1)c1ccc(F)cc1F
inactive: all assays above

C=C1CC2C3CCC4=CC(=O)C=C[C@]4(C)[C@@]3(F)[C@@H](O)C[C@]2(C)[C@@]1(O)C(=O)COC(C)=O (some centres not stated)
inactive: all assays above

OCC(O)COc1ccc(Cl)cc1 (configuration not stated)
inactive: all assays above

COc1ccc2c(=O)c(C)c(-c3ccccc3)oc2c1CN(C)C
inactive: all assays above

O=P(O)(O)C(Sc1ccc(Cl)cc1)P(=O)(O)O
not listed: [8]
inactive: all other assays above

CCCC(=O)O[C@]1(C(=O)COC(=O)CC)[C@@H](C)C[C@H]2[C@@H]3CCC4=CC(=O)C=C[C@]4(C)[C@@]3(F)[C@@H](O)C[C@@]21C
active: [6] 26.6 µM
inactive: all other assays above

Nc1ccn(C[C@@H](CO)OCP(=O)(O)O)c(=O)n1
not listed: [8]
inactive: all other assays above

CN1CC(O)c2cc(N=NC(N)=O)c(O)cc21 (configuration not stated)
inactive: all assays above

NC(=O)Oc1ccc(Cc2ccccc2)cc1
active: [6] 21.1 µM
inactive: all other assays above

O=C(O)[C@H](CC(=O)N1C[C@H]2CCCC[C@H]2C1)Cc1ccccc1
inactive: all assays above

OC[C@@H](O)C(O)[C@H](O)CO
inactive: all assays above

O=C(OCCO)c1ccccc1O
inactive: all assays above

CC#CCC(C)[C@H](O)/C=C/[C@@H]1[C@H]2C/C(=C/CCCC(=O)O)C[C@H]2C[C@H]1O (some centres not stated)
inactive: all assays above

Cn1nnnc1SCC1=C(C(=O)O)N2C(=O)[C@@H](NC(=O)[C@H](O)c3ccccc3)[C@H]2SC1
inactive: all assays above

CO[C@H]1O[C@@H]2O[C@@]3(C)CC[C@H]4[C@H](C)CC[C@@H]([C@H]1C)[C@@]24OO3
inactive: all assays above

C[N+](C)(CCCCCC[N+](C)(C)C1c2ccccc2-c2ccccc21)C1c2ccccc2-c2ccccc21
inactive: all assays above

CN(C(=O)CO)c1c(I)c(C(=O)NCC(O)CO)c(I)c(C(=O)NCC(O)CO)c1I (configuration not stated)
inactive: all assays above

O=P(O)(O)C(O)(Cc1cnc2ccccn12)P(=O)(O)O
inactive: all assays above

O=C(NCCNCC(O)COc1ccc(O)cc1)N1CCOCC1 (configuration not stated)
inactive: all assays above

CCC(c1ccccc1)c1noc(CCN(CC)CC)n1 (configuration not stated)
not listed: [8]
inactive: all other assays above

COC1=C(C(=O)O)N2C(=O)[C@@H](NC(=O)[C@H](N)C3=CCC=CC3)[C@H]2SC1
inactive: all assays above

CCOC(=O)COc1ccc2c(C)c(CCN(CC)CC)c(=O)oc2c1
inactive: all assays above

N[C@@H](C(=O)N[C@@H]1C(=O)N2C(C(=O)O)=C(Cl)CC[C@H]12)c1ccccc1
inactive: all assays above

NCCC[C@H](N)C(=O)O
inactive: all assays above

CC(=O)O[C@H]1C[C@@H]2CC[C@@H]3[C@H](CC[C@@]4(C)[C@H]3C[C@H](N3CC[N+](C)(C)CC3)[C@@H]4OC(C)=O)[C@@]2(C)C[C@@H]1N1CC[N+](C)(C)CC1
not listed: [8]
inactive: all other assays above

CCOc1ccc(N=C(C)Nc2ccc(OCC)cc2)cc1
inactive: all assays above

COc1ccc(CCNCC(O)COc2cccc(C)c2)cc1OC (configuration not stated)
inactive: all assays above

CS(=O)(=O)NC(=O)CCC/C=C\C[C@H]1C(=O)C[C@@H](O)[C@@H]1/C=C/[C@H](O)COc1ccccc1
not listed: [8]
inactive: all other assays above

CNC[C@@H]1CC[C@@H](N)[C@@H](O[C@H]2[C@H](O)[C@@H](O[C@H]3OC[C@](C)(O)[C@H](NC)[C@H]3O)[C@H](N)C[C@@H]2N)O1
inactive: all assays above

C#CCC(Cc1cnc2nc(N)nc(N)c2n1)c1ccc(C(=O)N[C@@H](CCC(=O)O)C(=O)O)cc1 (some centres not stated)
active: [1] 266 nM | [3] 0.266 µM | [4] 211 nM
not listed: [9]
inactive: all other assays above

CCCC(CCC)C(N)=O
inactive: all assays above

C=C1/C(=C\C=C2/CCC[C@]3(C)[C@@H]([C@H](C)OCCC(C)(C)O)CC[C@@H]23)C[C@@H](O)C[C@@H]1O
active: [1] 11900 nM
inactive: all other assays above

CC(=O)[C@]1(O)Cc2c(O)c3c(c(O)c2[C@@H](O[C@H]2C[C@H](N)[C@H](O)[C@H](C)O2)C1)C(=O)c1c(O)cccc1C3=O
active: [1] 944 nM and 2.37 µM | [2] 750 nM and 944 nM | [4] 10.6 µM and 11.9 µM | [6] 441 nM and 5.31 µM
not listed: [8]
inactive: all other assays above

N[C@@H](C(=O)N[C@@H]1C(=O)N2C(C(=O)O)=C(CSc3cn[nH]n3)CS[C@H]12)c1ccc(O)cc1
inactive: all assays above

C[C@H]1C[C@H]2[C@@H]3CCC4=CC(=O)C=C[C@]4(C)[C@@]3(F)[C@@H](O)C[C@]2(C)[C@@]1(O)C(=O)CCl
active: [6] 11.9 µM
inactive: all other assays above

COC(=O)[C@H]1[C@H]2C[C@@H]3c4[nH]c5cc(OC)ccc5c4CCN3C[C@H]2C[C@H](OC)[C@@H]1OC
not listed: [9]
inactive: all other assays above

CCOC(=O)Cc1cccc(-c2cc(CCCCCCc3ccc(O[C@H]4O[C@H](COC(C)=O)[C@@H](OC(C)=O)[C@H](OC(C)=O)[C@@H]4OC(C)=O)c(-c4cccc(CC(=O)OCC)c4)c3)ccc2O[C@H]2O[C@H](COC(C)=O)[C@@H](OC(C)=O)[C@H](OC(C)=O)[C@@H]2OC(C)=O)c1
inactive: all assays above
